Data published in the supplement of paper PMC8728848.
Only a selection was taken, and the strongest signals are over-represented in it overall.

Assays:
Assay in all cases: glycan array binding signal (z-score within array); higher = stronger binding
Settings in all cases: glycan notation: IUPAC condensed, linker removed
[1] = target: Fuc(a1-2)Gal(b1-3)GalNAc(b1-3)Gal
How it was run: (§1)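 From the Consortium for Functional Glycomics database, 3228 arrays were curated, keeping only those whose protein sequence was available. Binding is given as a within-array Z-score averaged across arrays sharing a protein sequence and across linkers. Negative Z-scores can be read as non-binding.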

Fuc(a1-2)Gal(b1-4)Glc6S = target: Fuc(a1-2)Gal(b1-4)Glc6S
How it was run: as §1

[2] = target: Fuc(a1-2)Gal(b1-4)GlcNAc(b1-3)GalNAc
How it was run: as §1

[3] = target: Fuc(a1-2)Gal(b1-4)[Fuc(a1-3)]GlcNAc(b1-2)Man(a1-3)[Fuc(a1-2)Gal(b1-4)[Fuc(a1-3)]GlcNAc(b1-2)Man(a1-6)]Man(b1-4)GlcNAc(b1-4)[Fuc(a1-6)]GlcNAc
How it was run: as §1

[4] = target: Fuc(a1-2)Gal(b1-4)[Fuc(a1-3)]GlcNAc(b1-3)Gal(b1-4)[Fuc(a1-3)]GlcNAc(b1-3)Gal(b1-4)[Fuc(a1-3)]GlcNAc
How it was run: as §1

[5] = target: Fuc(a1-2)Gal(b1-4)[Fuc(a1-3)]GlcNAc(b1-3)[Neu5Ac(a2-6)Gal(b1-4)GlcNAc(b1-6)]Gal(b1-4)Glc
How it was run: as §1

[6] = target: Fuc(a1-2)[Gal(a1-3)]Gal(b1-4)GlcNAc(b1-6)GalNAc
How it was run: as §1

[7] = target: Fuc(a1-2)[Gal(a1-3)]Gal(b1-4)[Fuc(a1-3)]GlcNAc(b1-3)GalNAc
How it was run: as §1

[8] = target: Fuc(a1-2)[GalNAc(a1-3)]Gal(b1-3)GalNAc(b1-3)Gal(a1-4)Gal(b1-4)Glc
How it was run: as §1

[9] = target: Fuc(a1-2)[GalNAc(a1-3)]Gal(b1-3)GlcNAc(b1-3)GalNAc
How it was run: as §1

[10] = target: Fuc(a1-2)[GalNAc(a1-3)]Gal(b1-4)GlcNAc(b1-2)Man(a1-3)[Fuc(a1-2)[GalNAc(a1-3)]Gal(b1-4)GlcNAc(b1-2)Man(a1-6)]Man(b1-4)GlcNAc(b1-4)GlcNAc
How it was run: as §1

[11] = target: Fuc(a1-2)[GalNAc(a1-3)]Gal(b1-4)[Fuc(a1-3)]GlcNAc(b1-3)GalNAc
How it was run: as §1

[12] = target: Fuc(a1-3)[Gal(b1-4)]GlcNAc(b1-6)[Neu5Ac(a2-3)Gal(b1-3)]GalNAc
How it was run: as §1

[13] = target: Gal(a1-4)Gal(b1-4)GlcNAc(b1-3)Gal(b1-4)Glc
How it was run: as §1

Gal(b1-3)Gal = target: Gal(b1-3)Gal
How it was run: as §1

[14] = target: Gal(b1-3)GalNAc(a1-3)[Fuc(a1-2)]Gal(b1-4)Glc
How it was run: as §1

[15] = target: Gal(b1-3)GalNAc(b1-4)Gal(b1-4)Glc
How it was run: as §1

[16] = target: Gal(b1-3)GlcNAc(a1-3)Gal(b1-4)GlcNAc
How it was run: as §1

[17] = target: Gal(b1-3)[Neu5Ac(a2-6)]GlcNAc(b1-4)Gal(b1-4)Glc
How it was run: as §1

[18] = target: Gal(b1-4)GlcNAc(b1-2)Man(a1-3)[Gal(b1-4)GlcNAc(b1-2)Man(a1-6)]Man(b1-4)GlcNAc(b1-4)[Fuc(a1-6)]GlcNAc
How it was run: as §1

[19] = target: Gal(b1-4)GlcNAc(b1-2)Man(a1-3)[Gal(b1-4)GlcNAc(b1-2)Man(a1-6)][Gal(b1-4)GlcNAc(b1-4)]Man(b1-4)GlcNAc(b1-4)[Fuc(a1-6)]GlcNAc
How it was run: as §1

[20] = target: Gal(b1-4)GlcNAc(b1-2)Man(a1-3)[GlcNAc(b1-4)][Gal(b1-4)GlcNAc(b1-2)Man(a1-6)]Man(b1-4)GlcNAc(b1-4)GlcNAc
How it was run: as §1

[21] = target: Gal(b1-4)GlcNAc(b1-2)Man(a1-3)[Man(a1-6)]Man(b1-4)GlcNAc(b1-4)GlcNAc
How it was run: as §1

[22] = target: Gal(b1-4)GlcNAc(b1-2)[Gal(b1-4)GlcNAc(b1-4)]Man(a1-3)[GlcNAc(b1-4)][Gal(b1-4)GlcNAc(b1-2)Man(a1-6)]Man(b1-4)GlcNAc(b1-4)GlcNAc
How it was run: as §1

[23] = target: Gal(b1-4)GlcNAc(b1-3)Gal(b1-4)GlcNAc(b1-3)[Gal(b1-4)GlcNAc(b1-3)Gal(b1-4)GlcNAc(b1-6)]GalNAc
How it was run: as §1

Gal3S6S(b1-4)GlcNAc6S = target: Gal3S6S(b1-4)GlcNAc6S
How it was run: as §1

Gal6S(b1-3)GlcNAc6S = target: Gal6S(b1-3)GlcNAc6S
How it was run: as §1

Gal6S(b1-4)GlcNAc6S = target: Gal6S(b1-4)GlcNAc6S
How it was run: as §1

[24] = target: GalNAc(a1-3)GalNAc(b1-3)Gal(a1-4)Gal(b1-4)Glc
How it was run: as §1

[25] = target: GalNAc(b1-4)GlcNAc(b1-2)Man
How it was run: as §1

[26] = target: GlcA3S(b1-3)Gal(b1-4)GlcNAc(b1-3)Gal(b1-4)Glc
How it was run: as §1

B1: PpFlo1 (Pichia pastoris) (protein)
chain: MGSSHHHHHHSSGLVPRGSHMQESGDGDISDSAYACDIDATRYDGFNATIYEFQPGDGRLTRDPVFMSTGYLNRTQLHSITGVTDPGFSIYTPGVPTTTLYGIPNVNWENLLLELKGYFRAEVSGDYGLSLRNIDDSAILFFGKETAFQCCNENSISNEASTDYSLFTIFRQEGDETTNLDSFTYTQYLEAGKYYPVRTFFVNIERHAVFNFTMTLPDGTELTDFHNYIYQFGALDEEQCQA
- glycan array binding signal (z-score) [1]: -0.068
- glycan array binding signal (z-score) (Fuc(a1-2)Gal(b1-4)Glc6S): -0.627
- glycan array binding signal (z-score) [2]: 9.01
- glycan array binding signal (z-score) [3]: 0.805
- glycan array binding signal (z-score) [4]: 0.218
- glycan array binding signal (z-score) [5]: -0.279
- glycan array binding signal (z-score) [6]: -0.228
- glycan array binding signal (z-score) [7]: 1.04
- glycan array binding signal (z-score) [8]: -0.244
- glycan array binding signal (z-score) [9]: 3.23
- glycan array binding signal (z-score) [10]: 2.04
- glycan array binding signal (z-score) [11]: 7.08
- glycan array binding signal (z-score) [12]: 3.09
- glycan array binding signal (z-score) [13]: -0.25
- glycan array binding signal (z-score) (Gal(b1-3)Gal): 0.345
- glycan array binding signal (z-score) [14]: -0.55
- glycan array binding signal (z-score) [15]: 3.27
- glycan array binding signal (z-score) [16]: -0.388
- glycan array binding signal (z-score) [17]: 0.298
- glycan array binding signal (z-score) [18]: -0.323
- glycan array binding signal (z-score) [19]: 0.235
- glycan array binding signal (z-score) [20]: -0.214
- glycan array binding signal (z-score) [21]: 1.6
- glycan array binding signal (z-score) [22]: -0.266
- glycan array binding signal (z-score) [23]: 0.345
- glycan array binding signal (z-score) (Gal3S6S(b1-4)GlcNAc6S): 1.38
- glycan array binding signal (z-score) (Gal6S(b1-3)GlcNAc6S): 2.66
- glycan array binding signal (z-score) (Gal6S(b1-4)GlcNAc6S): 1.66
- glycan array binding signal (z-score) [24]: -0.647
- glycan array binding signal (z-score) [25]: -0.267
- glycan array binding signal (z-score) [26]: -0.4
